{"source": "PubChem BioAssay (NCATS)", "note": "Results filed as inconclusive are left out. Entries that show only a call come without a potency. Calls of active or inactive are those of the source. The call rests on the fitted dose curve; in most records, active means well fitted inhibition curve with a large enough effect; inconclusive means small, poorly fitted or top-dose-only effect; inactive means flat fitted curve, though single readings scatter. Peptide text beside a SMILES is read from it."}
{"system": "CP215", "assay": "qHTS profiling for inhibitors of Plasmodium falciparum proliferation (AID 504749); further: nearly all actives have a fitted effect of over 60% in size; further: potency means the concentration at half of the fitted maximal effect", "settings": "P. falciparum in erythrocytes, SYBR Green DNA, 72 h; series mostly up to 12.8 µM", "procedure,_shortened": "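P. falciparum-infected erythrocytes (0.3% parasitemia, 2.5% hematocrit) incubated with compound 72 h at 37 C, 5% CO2. Parasite DNA detected by SYBR Green after lysis, overnight at room temperature; normalised to 0.29 uM artemisinin and DMSO.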"}
{"compound": "CN(C)CCCOC1C(C(O)CO)OC2OC(C)(C)O[C@@H]21", "note": "(some centres not stated)", "Potency": "inactive"}
{"compound": "CCC(C)C(=O)OC1CCC=C2C=CC(C)C(CCC3CC(O)CC(=O)O3)[C@@H]21", "note": "(some centres not stated)", "Potency": "inactive"}
{"compound": "CC(=O)OC1CCC2C3CCc4cc(O)ccc4C3CCC12C", "note": "(configuration not stated)", "Potency": "inactive"}
{"compound": "CC[C@@]12CCCN3CCc4c(n(c5ccccc45)[C@](O)(C(=O)OC)C1)C32", "note": "(some centres not stated)", "Potency": "inactive"}
{"compound": "NC(C(=O)O)[C@@H]1CC(Cl)=NO1", "note": "(some centres not stated)", "Potency": "3.01 µM (active)"}
{"compound": "CN1CC(=O)N=C1N", "Potency": "inactive"}
{"compound": "OCC1OC([S-])[C@H](O)C(O)C1O.[Au+]", "note": "(some centres not stated)", "Potency": "inactive"}
{"compound": "CC(C)C1CCC(C(=O)NC(Cc2ccccc2)C(=O)O)CC1", "note": "(configuration not stated)", "Potency": "inactive"}
{"compound": "CCC(CCC(C)C1CCC2C3CC=C4CC(O)CC[C@@]4(C)C3CC[C@@]12C)C(C)C", "note": "(some centres not stated)", "Potency": "inactive"}
{"compound": "C[C@]12CCC(=O)C=C1CCC1C2C(=O)C[C@]2(C)C1CC[C@]2(O)C(=O)CO", "note": "(some centres not stated)", "Potency": "inactive"}
{"compound": "OCC1O[C@H](OC2C(CO)O[C@@](O)(CO)C2O)C(O)C(O)C1O", "note": "(some centres not stated)", "Potency": "inactive"}
{"compound": "CC1(C)OC2CO[C@]3(COS(N)(=O)=O)OC(C)(C)OC3C2O1", "note": "(some centres not stated)", "Potency": "inactive"}
{"compound": "CC1(C)OC2CC(=O)OC[C@@]23C1CC(=O)[C@]1(C)C3CC[C@@]2(C)C(c3ccoc3)OC(=O)C3O[C@@]321", "note": "(some centres not stated)", "Potency": "inactive"}
{"compound": "CCOC(=O)C1=CC(OC(CC)CC)C(NC(C)=O)C(N)C1", "note": "(configuration not stated)", "Potency": "inactive"}
{"compound": "COC1C=CO[C@@]2(C)Oc3c(C)c(O)c4c(O)c(c5c(nc6cc(C)ccn65)c4c3C2=O)NC(=O)/C(C)=C\\C=CC(C)C(O)[C@@H](C)C(O)C(C)[C@@H](OC(C)=O)C1C", "note": "(some centres not stated)", "Potency": "13.5 µM (active)"}
{"compound": "COC(=O)C(Cc1ccccc1)NC(=O)C(N)CC(=O)O", "note": "(stereo not drawn) (H-Asp-Phe-OMe; configuration not given here)", "Potency": "inactive"}
{"compound": "C[C@]12C=CC(=O)C=C1CCC1C2C(O)C[C@]2(C)C1CC[C@]2(O)C(=O)CO", "note": "(some centres not stated)", "Potency": "inactive"}
{"compound": "CC1(C)S[C@H]2C(NC(=O)[C@@H](N)c3ccc(O)cc3)C(=O)N2[C@@H]1C(=O)O", "note": "(some centres not stated)", "Potency": "inactive"}
{"compound": "CC(C)=CCC[C@](C)(O)C1CC=C(C)CC1", "note": "(some centres not stated)", "Potency": "inactive"}
{"compound": "C[C@]1(c2ccccc2)OC(C(=O)O)=CC1=O", "Potency": "inactive"}
{"compound": "CC(=O)N[C@H](CC(C)C)C(=O)O", "Potency": "inactive"}
{"compound": "COc1ccc2cc(C(C)CO)ccc2c1", "note": "(configuration not stated)", "Potency": "inactive"}
{"compound": "COC1C=CO[C@@]2(C)Oc3c(C)c(O)c4c(O)c(c(C=NN5CCN(C)CC5)c(O)c4c3C2=O)NC(=O)/C(C)=C\\C=CC(C)C(O)[C@@H](C)C(O)C(C)[C@H](OC(C)=O)C1C", "note": "(some centres not stated)", "Potency": "4.26 µM (active)"}
{"compound": "CC1CCC(C(C)C)C(=O)C1", "note": "(configuration not stated)", "Potency": "inactive"}
{"compound": "CNC1CC(N)[C@H](O)[C@@H](O[C@@H]2OC(CO)C3OC4(OC(C(N)CO)C(O)C(O)C4O)O[C@@H]3[C@H]2O)C1O", "note": "(some centres not stated)", "Potency": "inactive"}
{"compound": "CCCC(=O)O[C@]1(C(=O)CO)CCC2[C@@H]3CCC4=CC(=O)CC[C@]4(C)C3C(O)C[C@]21C", "note": "(some centres not stated)", "Potency": "inactive"}
{"compound": "CC(=O)[C@]1(O)CCC2C3C=C(Cl)C4=CC(=O)C5CC5[C@@]4(C)C3CC[C@]21C", "note": "(some centres not stated)", "Potency": "inactive"}
{"compound": "CC(=O)N[C@@H]1C(O)OC(CO)C(O)C1O", "note": "(some centres not stated)", "Potency": "inactive"}
{"compound": "C/C1=C2N=C(/C=C3N=C(/C(C)=C4\\[N-]C(C)(C5N=C1C(C)(CCC(=O)NCC(C)OP(=O)([O-])O[C@H]1C(O)C(n6cnc7cc(C)c(C)cc76)O[C@@H]1CO)C5CC(N)=O)C(C)(CC(N)=O)C4CCC(N)=O)C(C)(CC(N)=O)C\\3CCC(N)=O)C(C)(C)C/2CCC(N)=O.[CH2-]C1OC(n2cnc3c(N)ncnc32)C(O)C1O.[Co]", "note": "(some centres not stated)", "Potency": "inactive"}
{"compound": "O=C1OC(CO)C(O)C(O)C1O", "note": "(configuration not stated)", "Potency": "inactive"}
{"compound": "CNC1C(OC2C(O[C@@H]3C(O)C(O)[C@@H](N=C(N)N)C(O)C3N=C(N)N)OC(C)[C@@]2(O)CO)OC(CO)C(O)C1O", "note": "(some centres not stated)", "Potency": "inactive"}
{"compound": "COc1cc(C2c3cc4c(cc3C(O[C@@H]3OC5COC(c6cccs6)OC5C(O)C3O)C3COC(=O)C23)OCO4)cc(OC)c1O", "note": "(some centres not stated)", "Potency": "4.26 µM (active)"}
